# Assay outcomes as filed in PubChem BioAssay.
# Sampled rows, rich in hits. Any-hit rate of the full collection: about 2.6%.
# Cruzain inh noDet = qHTS Assay for Promiscuous and Specific Inhibitors of Cruzain (without detergent). Cruzipain (Trypanosoma cruzi), P25779. Potency, µM, inactives show max response, negative = inhibition, most hits filed as inhibitors. 200,000 tested, 2.3% active. purified cruzain, Z-FR-AMC fluorescence, no detergent. AID 1476, 2009;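 also: plate controls were enzyme without inhibitor for no effect and buffer without enzyme for full effect; nearly all actives have a fitted effect of over 40% in size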
# Target sequence (P25779 123-467 limits assumed): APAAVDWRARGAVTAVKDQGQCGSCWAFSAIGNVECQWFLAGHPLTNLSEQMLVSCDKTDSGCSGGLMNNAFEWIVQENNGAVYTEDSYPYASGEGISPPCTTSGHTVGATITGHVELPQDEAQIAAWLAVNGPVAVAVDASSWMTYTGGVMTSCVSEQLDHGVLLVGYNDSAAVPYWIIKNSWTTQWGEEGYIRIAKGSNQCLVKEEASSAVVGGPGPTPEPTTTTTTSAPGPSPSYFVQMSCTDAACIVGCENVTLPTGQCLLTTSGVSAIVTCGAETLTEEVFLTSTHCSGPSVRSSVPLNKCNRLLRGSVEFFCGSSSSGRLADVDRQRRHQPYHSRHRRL
#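 Purified cruzain at 1.5 nM, pre-incubated 15 min with compound at room temperature in 100 mM sodium acetate pH 5.5, 5 mM DTT, 0.00005% Triton X-100. Reaction started with 2 uM Z-FR-AMC; AMC fluorescence increase over 60 s gives rate.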
# Cruzain inh Det = qHTS Assay for Promiscuous and Specific Inhibitors of Cruzain (with detergent); AID 1478, 2009; Potency, µM, inactives show max response, negative = inhibition, most hits filed as inhibitors; 200,000 tested, 0.43% active; purified cruzain, Z-FR-AMC fluorescence, 0.01% Triton;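 also: plate controls were neutral wells for no effect and buffer without enzyme for full effect; nearly all actives have a fitted effect of over 40% in size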
#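 Steps: dispense cruzain (1.5 nM final) in acetate buffer pH 5.5 with DTT and 0.01% Triton X-100; pin-transfer compounds; incubate 15 min RT; add Z-FR-AMC (2 uM final); read fluorescence every 30 s, using the 60 s intensity change.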
# Starred values were filed as active, the others as inactive; ? = inconclusive. Calls follow the shape of the dose curve; as a rule, active = well fitted curve in the direction sought with a large enough effect; inconclusive = small, poorly fitted or top-dose-only effect, or another doubt; inactive = no such curve, though single readings can be large; an effect the other way counts as inactive or inconclusive. Potency is read from the fitted curve at half-maximal effect.
SMILES,Cruzain inh noDet,Cruzain inh Det
c1ccc(CNc2oc(-c3ccccc3)nc2-c2cccc3ccccc23)cc1,16µM*,-2%
O=C(NCCc1ccc(Cl)cc1)c1cc(-c2ccccc2)n[nH]1,6%,-1%
Cc1ccc(C)c(NC(=O)CSc2cn(CC(=O)N3CCCCC3)c3ccccc23)c1,-3%,1%
O=C(CNC(=O)c1ccco1)OC(C(=O)c1ccccc1)c1ccccc1 (stereo unspecified),7.9µM*,6.3µM*
Cc1ccc(NC(=O)C2CCN(c3nn4c(=O)cc(C)nc4s3)CC2)cc1,-2%,-1%
Cc1ccc(NC(=O)CCCc2nnc3n(C)c(=O)c4sccc4n23)cc1F,-9%,0%
COc1ccc(NC(=O)Cn2cc(C(=O)c3ccccc3)c(=O)c3cc(OC)ccc32)c(OC)c1,8%,-3%
COc1ccc(-c2noc(-c3ccc(N4CCC(C)CC4)c([N+](=O)[O-])c3)n2)cc1OC,20µM*,-7%
CCOC(=O)c1cc2c(=O)n3ccccc3nc2n(Cc2ccco2)c1=NC(=O)c1cccc(F)c1,-6%,-16%
COc1ccccc1CNC(=O)C(C)n1c(=O)cc(-c2ccccc2)c2c(C)nn(C)c21 (stereo unspecified),?,-7%
CCOC(=O)c1c(S(=O)(=O)NCC(=O)Nc2ccc(C)c(Cl)c2)c(C)n(C)c1C,?,-3%
COc1ccc2nc(NC(=O)c3cc(C)oc3C)sc2c1,-25%,-4%
COc1ccc(OC)c(NC(=S)N(CCc2c(C)[nH]c3ccc(C)cc23)Cc2cccs2)c1,25µM*,-2%
O=C(N/N=C/C=C/c1ccccc1)c1ccncc1,3%,-10%
COc1ccc(C(=O)NCCc2nc3ccccc3[nH]2)cc1,-15%,13µM*
Cn1ncc2c(N3CCN(c4ccc(F)cc4)CC3)ncnc21,1%,1%
CCNc1ccc(C(=O)N/N=C/c2c(C)nn(-c3ccccc3)c2N2CCCC2)cc1[N+](=O)[O-],6%,-10%
Cc1cccc(N=C2NC(=O)S/C2=C\c2ccco2)c1,?,-4%
CCOCCCNC(=O)C(c1ccc(Cl)cc1)N(Cc1cccs1)C(=O)c1ccc(NC(C)=O)cc1 (stereo unspecified),?,1%
CCCSc1nc2c([nH]c3ccccc32)c(=O)n1C,-4%,0%
O=S(=O)(Nc1ccc(-c2nc3cccnc3s2)cc1)c1cccs1,13µM*,-3%
COC(=O)Cn1c(=NC(=O)c2nc3ccccc3s2)sc2cc(S(C)(=O)=O)ccc21,17%,-8%
O=C(Nc1nc(-c2ccc(S(=O)(=O)N3CCOCC3)cc2)cs1)c1ccccc1,-15%,-6%
COC(=O)c1cc2sc(Cl)cc2n1CC(=O)Nc1cc(OC)cc(OC)c1,18%,-2%
CCCc1ccc(NC(=O)C2CCCN(c3cnccn3)C2)cc1 (stereo unspecified),?,-7%
SMILES,Cruzain inh noDet,Cruzain inh Det
O=C(Nc1cccc(NC(=O)c2ccc(-c3ccc(Br)cc3)o2)c1)c1ccco1,32µM*,-7%
Cc1ccc2cc(CN(Cc3ccc4c(c3)OCO4)Cc3nnnn3Cc3ccco3)c(=O)[nH]c2c1,-3%,-10%
Cc1cccc(NC(=O)COC(=O)CNC(=O)C2CCCCC2)c1,7.9µM*,7.1µM*
COc1ccc(N2C(=O)CS(=O)(=O)C23C(=O)N(Cc2ccccc2)c2ccccc23)cc1 (stereo unspecified),3.2µM*,-3%
COc1ccc([N+](=O)[O-])cc1NC(=O)C(C)c1ccccc1 (stereo unspecified),-4%,-7%
COc1ccc(NC(=O)Cn2c(=O)n(Cc3ccco3)c(=O)c3sc4ccccc4c32)cc1Cl,25µM*,-13%
Cc1cccc(OCCn2c(-c3ccc(Cl)cc3)nc3ccccc3c2=O)c1C,8%,0%
CCCCCn1c(N)c(-c2nc3ccccc3o2)c2c([N+](=O)[O-])nn(C)c(=O)c21,?,-7%
O=C(Cc1ccccc1)Nc1cccc(N2CCCC2)c1,25µM*,-29%
CCCCNC(=O)c1cnc2sc(N3CCCCCC3)nn2c1=O,0%,-9%
Cc1ccc2[nH]c(=O)c(CN(CCc3ccccc3)Cc3nnnn3CC3CCCO3)cc2c1 (stereo unspecified),24%,-7%
Clc1ccc(Nc2nc(-c3ccccc3)c3ccccc3n2)c(Cl)c1,-5%,1%
CCSc1nc(-c2ccc(OC)cc2)cc(-c2ccccc2)c1C#N,-14%,-1%
O=S(=O)(N/N=C1\CC(c2ccccc2)Oc2ccccc21)c1ccccc1 (stereo unspecified),-23%,-1%
CCc1ccc(C(=O)c2c(N)c(-c3nc(-c4ccc5c(c4)OCO5)cs3)c3ccccn23)cc1,2.5µM*,-2%
CC(C)c1ccc(NC(=O)COC(=O)[C@H](CCC(N)=O)NC(=O)c2ccc(F)cc2)cc1,13%,?
CNc1oc(C)nc1S(=O)(=O)c1ccc(C)cc1,-5%,-1%
O=S(=O)(c1ccc2nc(-c3ccco3)c(-c3ccco3)nc2c1)N1CCOCC1,1%,22µM*
COc1ccccc1NC(=O)C1=C(C)Nc2nc(-c3ccc(N(C)C)cc3)nn2C1c1ccncc1 (stereo unspecified),?,-6%
COc1cc(/C=N/NC(=O)c2cccc([N+](=O)[O-])c2)ccc1OCc1ccccc1,29%,-14%
COc1ccc(CNS(=O)(=O)c2ccc(N3CCCCS3(=O)=O)cc2)cc1,6%,0%
COc1ccccc1NC(=S)NC1CCC(CC2CCC(NC(=S)Nc3ccccc3OC)CC2)CC1 (stereo unspecified),4µM*,7%
COc1cc(/C=C/C(=O)Nc2ccc(N3CCCCC3)c(S(=O)(=O)Nc3ccccc3Cl)c2)cc(OC)c1OC,13%,-2%
COc1ccc(Cc2nnc(NC(=O)c3ccc(Cl)c([N+](=O)[O-])c3)s2)cc1,16µM*,7%
COc1ccc(-c2csc(N3C(=O)C4C5c6ccccc6C(c6ccccc65)C4C3=O)n2)cc1 (stereo unspecified),16µM*,0%
SMILES,Cruzain inh noDet,Cruzain inh Det
Cc1ccc(S(=O)(=O)Oc2ccc(N=Nc3ccc(-c4ccc(N=Nc5c(O)ccc6cc(S(=O)(=O)O)cc(S(=O)(=O)O)c56)c(C)c4)cc3C)cc2)cc1,?,13µM*
CCC(CC)C(=O)Nc1ccc2nc(SCC(=O)N3CCCC3)sc2c1,-8%,-1%
COc1ccc(-c2csc(-n3ncc(-c4cccs4)c3N)n2)cc1,1.6µM*,5%
CC(=O)c1ccc(NC(=O)CN(C)S(=O)(=O)c2cnc[nH]2)cc1,7%,-1%
NC(=S)N/N=C/c1ccc2ccccc2c1,0.79µM*,2.2µM*
CCn1c(C)cc(/C=C2\NC(=O)N(CC(=O)Nc3cccc(C)c3)C2=O)c1C,?,1%
Cc1ccc(S(=O)(=O)N/N=C2/CC(c3ccccc3)Oc3ccccc32)cc1 (stereo unspecified),25µM*,-3%
Cc1ccc(O)c(C(=O)c2cnc3c(c2)CN(C)C(=O)N3)c1,-12%,-4%
Cc1ccc(NC(=O)CSc2nc(=O)n(CCN3CCOCC3)c3c2CCC3)cc1Cl,6%,-1%
CCC(Sc1nnc2c(n1)[nH]c1ccccc12)C(=O)Nc1nnc(C(C)C)s1 (stereo unspecified),19%,-2%
COc1ccccc1NC(=O)c1cc(S(=O)(=O)N2CCN(c3ccccc3Cl)CC2)ccc1F,10µM*,1%
CNc1oc(-c2ccccc2)nc1C#N,30%,-9%
CCOc1ccc(OCc2ccc(C(=O)O)o2)cc1,-3%,0%
O=C(Cn1nnc(-c2ccccc2)n1)NCc1ccco1,-1%,1%
